Experiment [1] can be described thus: NCI Yeast Anticancer Drug Screen. Data for the rad50 strain (AID 155).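 Further: 0% = growth of vehicle-only cultures of the same strain.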 The following applies: S. cerevisiae rad50 strain growth inhibition; at 50.0 µM; hits give high values. The method, boiled down: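 Yeast carrying a defined DNA repair defect were exposed to test compounds, and growth was compared with vehicle-treated controls to give percent inhibition.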
Experiment [2] can be described thus: NCI Yeast Anticancer Drug Screen. Data for the mec2-1 strain (AID 157). Particulars: S. cerevisiae mec2-1 strain, at 50.0 µM, hits give high values. The method, boiled down:
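Cells of the genetically defined mec2-1 yeast strain are incubated with test compound. Inhibition of growth is calculated against vehicle-treated controls.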

Experiment [3] can be described thus: NCI Yeast Anticancer Drug Screen. Data for the sgs1 mgt1 strain (AID 161).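 Further: 0% = growth of cultures given vehicle only.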 Particulars: S. cerevisiae sgs1 mgt1 strain, at 50.0 µM, hits give high values. An outline of the steps:
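Test agents were incubated with a DNA-repair-mutant yeast strain. Growth was then read and compared against vehicle-treated controls.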

Experiment [4] in a line: NCI Yeast Anticancer Drug Screen. Data for the cln2 rad14 strain (AID 165).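 Further: 0% = growth equal to vehicle treated cultures.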 The following applies: S. cerevisiae cln2 rad14 strain, at 50.0 µM, hits give high values. The method, boiled down:
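The screen exposed genetically defined yeast (cln2 rad14) to test compounds and scored growth inhibition relative to vehicle-treated controls.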

Experiment [5] can be described thus: NCI Yeast Anticancer Drug Screen. Data for the bub3 strain (AID 167). The following applies: S. cerevisiae bub3 mutant strain, at 50.0 µM, hits give high values. An outline of the steps:
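Compounds were applied to a genetically altered yeast strain carrying a cell-cycle control defect. Growth inhibition was scored against vehicle-treated controls.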

Experiment [6] in a line: NCI Yeast Anticancer Drug Screen. Data for the mlh1 rad18 strain (AID 175). The following applies: S. cerevisiae mlh1 rad18 strain growth inhibition; at 50.0 µM; hits give high values. The method, boiled down:
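Compound-treated yeast growth, normalised to vehicle controls. Strain bears defined DNA repair mutations.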

Compounds without any hit were thinned out: in the full panel of roughly 79,000, 15% have a hit. A number with no mark means an inactive call. The source made the active and inactive calls. No stated cut-off is given here; in the data, active means growth inhibition above about 70%; inactive means the rest.

As for `CC(C)=CCC/C(C)=C/c1cc(C(=O)O)c2c(ccc3ccccc32)n1`, the growth inhibition was 9.6% in experiment [1]; 10.5% in experiment [2]; 6.7% in experiment [3]; 11.3% in experiment [4]; 25.1% in experiment [5]; 14.3% in experiment [6].
On to `C=C(C)C(=O)OCCn1c(=O)c2c(ncn2C)n(C)c1=O`, for which the growth inhibition in experiment [1] is -7.25%; in experiment [2], -18.8%; in experiment [3] it was -12.8%; in experiment [4], -3.1%; in experiment [5], -14.5%; in experiment [6], 5.55%.
`COc1ccc(C2ON(c3ccccn3)CC=C2C)cc1` (stereo unspecified): the growth inhibition in experiment [1] is 12.4%; in experiment [2], -9.25%; in experiment [3], 12.6%; in experiment [4], 12.2%; in experiment [5] it was -2.45%; in experiment [6] it was 6.55%.
On to `Cc1ccc(C(c2ccc(C)c(C)c2)C(O)C(O)C(O)CO)cc1C` (stereo unspecified), for which the growth inhibition was 20% in experiment [1]; -2.25% in experiment [2]; 0.65% in experiment [3]; 12.9% in experiment [4]; 6.7% in experiment [5]; 8.85% in experiment [6].
`[N-]=[N+]=Nc1ccccc1C(=O)NCCCNC(=O)c1ccccc1N=[N+]=[N-]`: the growth inhibition in experiment [1] is -0.25%; in experiment [2] it was -23.1%; in experiment [3], 25%; in experiment [4], 1.8%; in experiment [5] it was 19.4%; in experiment [6] it was 16%.
Take `COc1ccc(C2NCCCC2c2ccccc2)cc1` (stereo unspecified): the growth inhibition is -46.3% in experiment [1]; -29.4% in experiment [2]; -2.65% in experiment [3]; 14.8% in experiment [4]; -40.2% in experiment [5]; -11.1% in experiment [6].
Take `CCN(CC)c1ccc2c(C)c(Cc3ccccc3)c(=O)oc2c1`: the growth inhibition was 1.8% in experiment [1]; -22.8% in experiment [2]; 24.6% in experiment [3]; 7.7% in experiment [4]; 31.9% in experiment [5]; 0.7% in experiment [6].
`Cc1cc(O[Si](C)(C)C)nc(O[Si](C)(C)C)n1`: the growth inhibition in experiment [1] is 1.7%; in experiment [2], -3.7%; in experiment [3], 0.15%; in experiment [4], -49%; in experiment [5], -40.3%; in experiment [6], 11.9%.
Take `O=C(CCN1CCOCC1)Nc1ccc(F)cc1F`: the growth inhibition in experiment [1] is -18.8%; in experiment [2], 3.35%; in experiment [3] it was -3.15%; in experiment [4], 7.25%; in experiment [5], -36.5%; in experiment [6] it was -6.1%.
As for `Cc1cc2c(=O)cc(-c3ccncc3)oc2c(C(N)=O)c1C`, the growth inhibition in experiment [1] was 14.8%; in experiment [2], 4.2%; in experiment [3], -12%; in experiment [4], -1%; in experiment [5], 17.6%; in experiment [6] it was 22.5%.
Take `COc1ccc(CCN2C(=O)C(=O)N(c3ccc([N+](=O)[O-])cc3)C2=O)cc1OC`: the growth inhibition in experiment [1] is 22.6%; in experiment [2] it was 1.45%; in experiment [3], -13.3%; in experiment [4] it was 8.6%; in experiment [5] it was 0.95%; in experiment [6], 8.55%.
Turning to `Cc1ccc(S(=O)(=O)NC(CO)C(=O)O)cc1` (stereo unspecified), the growth inhibition in experiment [1] was -1.1%; in experiment [2] it was -18.6%; in experiment [3], -30.4%; in experiment [4], -24.6%; in experiment [5], -46%; in experiment [6] it was -9.65%.
Regarding `CCCCNCC(=O)O[C@]1(CC)C(=O)OCc2c1cc1n(c2=O)Cc2cc3ccccc3nc2-1`, the growth inhibition is 78% (active) in experiment [1]; 66.8% in experiment [2]; 49.5% in experiment [3]; 28.8% in experiment [4]; 40.2% in experiment [5]; 62.2% in experiment [6].
For `Cc1cc(C)c2ccccc2n1`, the growth inhibition in experiment [1] is -6.45%; in experiment [2], -30.4%; in experiment [3], -8.2%; in experiment [4], -3.4%; in experiment [5], -5.1%; in experiment [6] it was 18.1%.
Regarding `CC(=O)N(C)c1ccc(N)cc1`, the growth inhibition was 33.5% in experiment [1]; 25.2% in experiment [2]; 24.9% in experiment [3]; -2.35% in experiment [4]; 31.8% in experiment [5]; 36.5% in experiment [6].
In the case of `Cc1nc(N)[nH]c(=O)c1CCO`, the growth inhibition was -1.3% in experiment [1]; -23% in experiment [2]; -36.6% in experiment [3]; 3.3% in experiment [4]; -15.1% in experiment [5]; -3.8% in experiment [6].
Consider `CCOC1=CC(=O)CCC1`, for which the growth inhibition in experiment [1] is -0.2%; in experiment [2] it was -23%; in experiment [3], 24.9%; in experiment [4], -36.5%; in experiment [5], -7.1%; in experiment [6], 3%.
Consider `CCC(C)N=C1NS(=O)(=O)c2ccccc21` (stereo unspecified), for which the growth inhibition was 9.5% in experiment [1]; -3.3% in experiment [2]; -2.4% in experiment [3]; 33.2% in experiment [4]; -8.55% in experiment [5]; 7.85% in experiment [6].
`COc1ccc(O)c(/C=N\N=C\c2cc(OC)ccc2O)c1`: the growth inhibition in experiment [1] is -1.25%; in experiment [2], -1.15%; in experiment [3], -2.3%; in experiment [4] it was -22.5%; in experiment [5] it was 22.9%; in experiment [6], -2.8%.
As for `COc1ccc(C)cc1S(=O)(=O)c1c(Cl)cccc1[N+](=O)[O-]`, the growth inhibition in experiment [1] is -5.95%; in experiment [2], -15.4%; in experiment [3], 2.25%; in experiment [4] it was -20.5%; in experiment [5] it was -1.3%; in experiment [6], -36.8%.
Consider `COC(=O)C(Cc1c[nH]c2ccccc12)NC(=O)C(Cc1cnc[nH]1)NC(=O)C1CCC(=O)N1C(=O)OCc1ccccc1` (stereo unspecified), for which the growth inhibition was -10.2% in experiment [1]; -3.55% in experiment [2]; -2% in experiment [3]; -2.35% in experiment [4]; -1.35% in experiment [5]; -5.1% in experiment [6].

The record behind these values is PubChem BioAssay (NCI).
